# Assay results: ChEMBL document CHEMBL4513216, “Probing the Open Global Health Chemical Diversity Library for Multistage-Active Starting Points for Next-Generation Antimalarials” (ACS Infect Dis, 2020)
# Among all 65,000 compounds or so, about 2,100 (3.2%) showed an effect of 50% or more. The median lay at about -52%. For the sample, strong results were picked, then their nearest neighbours and some compounds at random.
# Tested on: Plasmodium falciparum
# Assay: Screen against P. falciparum Asexual Blood Stage (ABS), at 5uM
# Assay type: functional, Dd2
# Conditions: tested at 5 uM
row,Structure (SMILES),INHIBITION [%]
1,CCN1CCN(C)C(=O)C12CCN(C(=O)Cc1ccccn1)CC2,-113
2,CCOCCCn1c(NC(=O)c2cc(C)on2)nc2ccccc21,71.5
3,CN(C)C(=O)N1CCCC2(CCN(Cc3ccncc3)C2)C1 (stereo not drawn),-29.6
4,Cc1cc(CN2C[C@@H]3CN(Cc4ccsc4)CCO[C@@H]3C2)no1,-101
5,O=C(N[C@@H]1CN[C@@H]2CCCO[C@@H]21)c1cscn1,14
6,O=C(NCC(F)(F)F)C1=NOC2(CCCNC2)C1 (stereo not drawn),-61.4
7,CN(C)[C@@H]1CN(Cc2cnn(C)c2)[C@@H]2COC[C@H]12,-104
8,CC(C)Cc1ncc2c(n1)CN(C(=O)c1ccc(CN3CCCC3)o1)C2,70.3
9,NC(=O)C1CN(C(=O)Cc2cccnc2)CCN(C2CCOCC2)C1 (stereo not drawn),-92.3
10,Cc1noc(C)c1CN1CCCC2(CCN(C(=O)CC3CC3)C2)C1 (stereo not drawn),-16.5
11,COc1ccc(C(=O)C2CCCN(Cc3cccc(F)c3)C2)c(OC)c1 (stereo not drawn),23.9
12,Cc1ccc(N2CCO[C@H]3CN(Cc4cnn(C)c4)C[C@H]32)nn1,7.68
13,CN(c1ncccc1C#N)C1CCN(CCc2ccncc2)CC1,30.8
14,CCN1CCC2(CCC1=O)CN(c1nccc(N)n1)CCN2C (stereo not drawn),-4.03
15,CC(C)N1CCC(NCc2cccnc2N(C)Cc2ccccc2)CC1,84.1
16,COCCOc1ccccc1CNCC1COC2(CCCC2)O1 (stereo not drawn),74.3
17,Cc1noc(C)c1CN1C(=O)[C@@H]2CC[C@H]1CN(Cc1cscn1)C2,-41.1
18,CN(Cc1n[nH]c2c1CCCC2)c1nc(C2CC2)nc2c1CCNCC2,89.5
19,COC(=O)c1cc(OCC2CCC2)cc(C(=O)N[C@@H]2CNCC[C@H]2O)c1,90.1
20,CNc1cc(C)nc(N2Cc3cnn(Cc4ccc(F)cc4)c3C2)n1,91.9
21,COCCCN1CCCCC12CC(=O)N(Cc1ccccn1)C2 (stereo not drawn),-98.8
22,CC[C@H]1CN2CC[C@H]1C[C@@H]2CNCc1ccc(OC(F)(F)F)cc1,85.7
23,Cc1nc2c(c(NCc3cc4ccccc4s3)n1)CCNCC2,89.2
24,Cn1cncc1CN1C[C@@H]2OCCN(c3ncccn3)[C@@H]2C1,-99.1
25,Cn1cc(N2CC[C@@H]3CN(Cc4ccncc4)C[C@H]3C2=O)cn1,-102
26,COC1CCC[C@@H]2CN(Cc3csc(C)n3)C[C@H]12 (stereo partly drawn),24.8

row,Structure (SMILES),INHIBITION [%]
1,CCn1cncc1Cn1ncc2ccccc2c1=O,-114
2,CO[C@H]1CCN(Cc2cccs2)[C@@H]2CN(Cc3ccncc3)C[C@H]12,61.5
3,Cc1cc(CNC(C)Cn2cncn2)ccc1Br (stereo not drawn),-29.8
4,CC(C)N1CCC2(CC1)NC(=O)c1cc(Br)ccc1-n1nnnc12,-84.6
5,CC(Cc1cccc(Cl)c1)NC(=O)Nc1cnn(CC(N)=O)c1 (stereo not drawn),-5.01
6,c1cncc(CN2CCCC3(COCCN(c4nccs4)C3)C2)c1 (stereo not drawn),10.9
7,Fc1ccc(F)c(CN2CCC(c3cc4ncccc4cn3)CC2)c1,76
8,Clc1ccccc1-c1cc(CNc2ncnc3c2CCNCC3)no1,80.3
9,NCC1Cc2cc(Oc3cc(F)c(CN4CCCC4)c(F)c3)ccc2O1 (stereo not drawn),77.8
10,c1cnc(NC[C@@H]2CCC[C@@H]3CN(Cc4cccnc4)C[C@@H]32)nc1,42.2
11,CN(Cc1ccsc1)c1nc(-c2ccccn2)nc2c1CCNCC2,79.7
12,Cc1cccc(CN2CCC23CCCNC3)n1 (stereo not drawn),12
13,COCCN1CCc2c(cnc(-c3ccoc3)c2C(=O)O)C1,-47.6
14,COCCN1CCC2(CC1)C(=O)Nc1ccc(C(=O)NC(C)C)cc12,-102
15,CC(C)(C)CC(=O)N1C[C@H]2CCN[C@H]2C1,-36.7
16,Cc1cccc(NC(=O)c2cccc(OCc3nnnn3C)c2)n1,80.7
17,CN(C)C[C@]12COC[C@H]1CN(Cc1ccccn1)C2,-39.8
18,Cc1ncc2c(n1)CCCC2NC(=O)c1cnn(Cc2ccccc2)c1 (stereo not drawn),-115
19,O=C(NCc1cc2n(n1)CCCNC2)C1(c2ccccc2)CCCCC1,73.7
20,CNC(=O)[C@@H]1C[C@H]2CN(c3ncccn3)C[C@H]2N1C(C)C,-98
21,Cc1ncc(CN2C[C@H]3CC(OCc4ccccc4)C[C@H]3C2)cn1 (stereo partly drawn),-74.6
22,COc1ccc(CC(=O)N2CCN(Cc3ccco3)C[C@H]2C)cc1OC,-28.9
23,COc1cc(N2CCC[C@]3(C(=O)O)CN(C(C)C)C[C@@H]3C2)ncn1,-85.1
24,CCOCC(=O)NC(C)Cc1ccccc1Br (stereo not drawn),-68.7
25,CO[C@H]1CCN(Cc2cccc(C)n2)[C@@H]2CN(Cc3cccnc3)C[C@H]12,70.4
26,CCCN1CCN(C(=O)c2cccc(C)n2)[C@H]2CS(=O)(=O)C[C@H]21,-129

row,Structure (SMILES),INHIBITION [%]
1,O=C(c1ccc[nH]1)N1CCCC2(CCCN2Cc2cccnc2)C1 (stereo not drawn),-53.7
2,CCC(C)(C)n1nnnc1C(c1cccs1)N1CCc2ccccc2C1 (stereo not drawn),73.9
3,Cc1n[nH]c2c1C(c1cccnc1)SCC(=O)N2 (stereo not drawn),-32.5
4,CN1[C@@H]2CC[C@H]1CN(c1cc(Sc3cccs3)nc(N)n1)CC2,19.3
5,CCN1C[C@H]2CCN(Cc3ccncc3)C(=O)[C@@H]2C1,-66.4
6,Cc1ncsc1CN1C[C@H](OCc2ccncc2)[C@H]2OCCC[C@H]21,-47.7
7,CCC(O)CN1CCN(C(=O)Cc2ccc(C)nc2)CC1 (stereo not drawn),36.3
8,CN(Cc1ccccc1)c1ncccc1CNC1CN2CCC1CC2 (stereo not drawn),62.6
9,O=C1CC2(CCN(Cc3ccccn3)C2)CN1c1cccnc1 (stereo not drawn),-14.1
10,CC(C)(C)c1cc(=O)[nH]c(C2(N)CCCC2)n1,-59.9
11,c1cc(CN2CCOC3(CCCC3)C2)no1,-101
12,Cc1nn(-c2ccc(C(=O)O)cc2)c2c1C(c1cccs1)SCC(=O)N2 (stereo not drawn),-57.4
13,Cc1n[nH]cc1C(=O)NCc1cccnc1N1CCc2ccccc2C1,75.3
14,Cc1ccc(S(=O)(=O)N2C[C@@H]3CCN[C@@H]3C2)cc1,4.39
15,Cc1ncc(CN(Cc2ccccn2)Cc2ccccc2Cl)n1C,91.6
16,COc1ccc(Cl)cc1CN(C)C(=O)CN1C(=O)CCC1C (stereo not drawn),-38.8
17,CCNC(=O)CN1CCSC2(CCCCC2)C1,-49.4
18,Cc1cc(N2CCCC2c2cccnc2)nc(C)n1 (stereo not drawn),-10.2
19,O=C1NCC[C@]12CN(Cc1cccnc1)C[C@H]2c1ccccc1,-11.5
20,FC(F)(F)c1ccc2nc([C@H]3CCN(C4CCCCC4)C3)[nH]c2c1,83.6
21,O=C(c1cc(F)cc(F)c1)N1C[C@H]2CNC[C@H]2C1,1.31
22,Fc1ccccc1CN1CCCC2(CCN(c3ncccn3)C2)C1 (stereo not drawn),-15.8
23,COCCN1CCCC12CCCN(c1ncccn1)C2 (stereo not drawn),-47.3
24,COc1c(Br)cc(Br)cc1CNC(C)Cn1cccn1 (stereo not drawn),17.9
25,Cc1nc(CN2CCO[C@H]3[C@@H](Oc4ccccn4)CC[C@@H]32)cs1,-47
26,COCC(=O)NC[C@H]1C[C@@H]2CCN1C[C@@H]2CN1CCc2ccccc2C1,-27.5

row,Structure (SMILES),INHIBITION [%]
1,CN(C)CCN1CCN(Cc2ccco2)Cc2cccnc21,11.9
2,CC(C)CN1CCNC(=O)C12CCN(C(=O)c1ccccn1)CC2,-97.5
3,O=C(Cc1csc(-c2ncccn2)n1)N1CCN2CCCCC2C1 (stereo not drawn),-23.4
4,CC(C)(C)n1cc(C(=O)NCCN2CCOCC2)c2cccnc21,-89.4
5,c1cnc(N2CCOCC3(CCCN(Cc4cc[nH]n4)C3)C2)nc1 (stereo not drawn),-63.1
6,O=C(Cc1ccc(F)c(Br)c1)N1CCN(CCO)CC1,-1.34
7,Cc1noc(C)c1CN(C)C(=O)C1CCCCN1CC(C)C (stereo not drawn),21.5
8,N#Cc1cccc(CN2CCn3cc(Cn4cccn4)nc3C2)c1,78.6
9,CN1CCn2c(-c3cccc(F)c3)cnc2C12CCN(CC1CC1)CC2,76.5
10,COc1ccc(OC)c(CNCc2ccnc(N3CCCCC3)c2)c1,75.8
11,COc1ccc(C(C)NCc2ccsc2)cc1Cn1cccn1 (stereo not drawn),73.1
12,CN1CCC(N(Cc2ccco2)S(=O)(=O)c2ccc(Br)cc2Cl)CC1,74.7
13,Cc1ccc2c(n1)N(CCn1cccn1)CCN(CC1CC1)C2,77.6
14,O=c1[nH]ccn1CCCN1CC=C(c2cnn(-c3ccccc3)c2)CC1,-235
15,COCCN1C(=O)CC[C@@H]2[C@@H]1CCN2Cc1c(C)noc1C,-35.6
16,CN1CCN(Cc2ccccc2CNC(=O)c2ccc(Cl)cc2F)CC1,77.2
17,O=C(c1ccc(-n2ccnc2)nc1)N1CCN2CCCCC2C1 (stereo not drawn),-56.6
18,c1cncc(CO[C@H]2CO[C@@]3(CCN(Cc4ccoc4)C3)C2)c1,23.3
19,N#Cc1cnc2ccccc2c1N1CCNCC1,-3.53
20,COc1ccccc1CCN1CCCC(CN(C)Cc2ccc(C)o2)C1 (stereo not drawn),87.8
21,COCCN1CCOCC12CCN(C(=O)c1cccnc1)CC2,-95.8
22,Cc1cc(N(C)C)nc(C2CCCNC2)n1 (stereo not drawn),-54.7
23,Cc1noc(C)c1CN1CC[C@H]2[C@H]1CCN2CC1CCOCC1,-92
24,CN(C)C(=O)CN1C[C@H]2CC[C@@H](C1)N(Cc1c(Cl)cncc1Cl)C2,-33.6
25,Cc1nc[nH]c1CN(Cc1ccccc1)Cc1nccs1,75.7
